Experimental data as given in the supplement of paper PMC12297408.
Structures can show the parent of a compound that is named as a salt. The whole screen tested about 1,300 compounds, of which about 40 (3%) showed activity. This excerpt belongs to a sample that is enriched for actives. Unmarked numbers belong to inactive results.

System: Plasmodium falciparum NF54/iGP1_RE9H ulg8 stage V gametocytes
Assay: gametocyte viability (luciferase signal relative to DMSO control) (% of DMSO control); higher = less gametocytocidal activity, active = 50 or less
Details: exposure time: 72 h
How it was run: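 Viability was calculated relative to the mean of DMSO vehicle wells on each plate. Day-12 stage V gametocytes of line NF54/iGP1_RE9Hulg8 (~2.5% gametocytemia, 3% hematocrit, 0.5% Albumax II medium) were exposed in 96-well plates to compounds at final 10 µM or 1 µM, one well each, for 72 h at 37 °C. Luminescence was then read on an IVIS Lumina II after D-luciferin addition.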

SMILES | gametocyte viability (concentration: 1 µM) | gametocyte viability (concentration: 10 µM)
COC1=C(OC)C(=O)C(CCCCCCCCCCO)=C(C)C1=O [Idebenone] | 88 | 86.8
CCCCC(=O)N(Cc1ccc(-c2ccccc2-c2nnn[nH]2)cc1)[C@H](C(=O)O)C(C)C [Valsartan] | 81.5 | 81
CC#C[C@]1(O)CC[C@H]2[C@@H]3CCC4=CC(=O)CCC4=C3[C@@H](c3ccc(N(C)C)cc3)C[C@@]21C [Mifepristone] | 83.1 | 83.2
CC(C)NCC(O)c1ccc(O)c(O)c1 (single isomer, unassigned; (+)) [(+)-Isoproterenol (+)-bitartrate salt] | 100 | 97.8
O=C1c2c(O)ccc(O)c2C(=O)c2c(NCCNCCO)ccc(NCCNCCO)c21 [Mitoxantrone dihydrochloride] | 86.2 | 12.9 (active)
CCC(C)(C)c1ccc(CC(C)CN2C[C@@H](C)O[C@@H](C)C2)cc1 (some centres not stated) [Amorolfine hydrochloride] | 79.2 | 71.3
C[C@H]1[C@H](NC(=O)/C(=N\OC(C)(C)C(=O)O)c2csc(N)n2)C(=O)N1S(=O)(=O)O [Aztreonam] | 96.9 | 96
O=C1Cc2cc(CCN3CCN(c4nsc5ccccc45)CC3)c(Cl)cc2N1 [Ziprasidone  Hydrochloride] | 82.9 | 71.6
CN1CCc2c(c3ccccc3n2Cc2ccccc2)C1 [Mebhydroline 1,5-naphtalenedisulfonate] | 88.8 | 83.3
COc1ccc(/C=C/C(=O)Nc2ccccc2C(=O)O)cc1OC [Tranilast] | 68.5 | 40.9 (active)
OC(Cn1cncn1)(Cn1cncn1)c1ccc(F)cc1F [Fluconazole] | 83.4 | 86.9
N=C(N)NCc1cccc(I)c1 [Iobenguane sulfate] | 99.3 | 100
C=C(CC)C(=O)c1ccc(OCC(=O)O)c(Cl)c1Cl [Ethacrynic acid] | 90.4 | 92.5
C=CC(N)CCC(=O)O (configuration not stated) [Vigabatrin] | 84.9 | 90.6
Nc1ccc(S(=O)(=O)Nc2nccs2)cc1 [Sulfathiazole] | 96.7 | 91.9
Cc1cc(C(C)(C)CC(C)(C)C)ccc1OCCOCC[N+](C)(C)Cc1ccccc1 [Methyl benzethonium chloride] | 88.6 | 6.6 (active)
c1coc(CNc2ncnc3nc[nH]c23)c1 [6-Furfurylaminopurine] | 86.5 | 75.6
OCCN(CCO)c1nc(N2CCCCC2)c2nc(N(CCO)CCO)nc(N3CCCCC3)c2n1 [Dipyridamole] | 64.1 | 41.1 (active)
CN1CCCCC1CCN1c2ccccc2Sc2ccc([S+](C)[O-])cc21 (configuration not stated) [Mesoridazine besylate] | 88.9 | 88.7

SMILES | gametocyte viability (concentration: 1 µM) | gametocyte viability (concentration: 10 µM)
CCN1CCN(C(=O)N[C@@H](C(=O)N[C@@H]2C(=O)N3C(C(=O)O)=C(CSc4nnnn4C)CS[C@H]23)c2ccc(O)cc2)C(=O)C1=O [Cefoperazone dihydrate] | 79.3 | 83.8
C=C1c2c(Cl)ccc(O)c2C(O)=C2C(=O)[C@]3(O)C(O)=C(C(N)=O)C(=O)[C@@H](N(C)C)[C@@H]3[C@@H](O)[C@H]12.O=C(O)c1cc(S(=O)(=O)O)ccc1O [Meclocycline sulfosalicylate] | 80.9 | 83.5
CCCCCCCCCCCCCCCC[N+](C)(C)CCN(Cc1ccc(OC)cc1)c1ncccn1 [Thonzonium bromide] | 77 | 1.76 (active)
CCCCC(CC)CNC(=N)NC(=N)NCCCCCCNC(=N)NC(=N)NCC(CC)CCCC (configuration not stated) [Alexidine dihydrochloride] | 36.2 (active) | 0.515 (active)
O=C(O)CN(CCN(CC(=O)O)CC(=O)O)CCN(CC(=O)O)CC(=O)O [Pentetic acid] | 101 | 101
CN(N=O)C(=O)N[C@H]1C(O)O[C@H](CO)[C@@H](O)[C@@H]1O (mixture of isomers) [Streptozotocin] | 84.7 | 92.1
COc1ccc(CCN(C)CCCC(C#N)(c2ccc(OC)c(OC)c2)C(C)C)cc1OC (configuration not stated) [Verapamil hydrochloride] | 91.8 | 99.3
CN(C)CCc1c[nH]c2ccc(Cn3cncn3)cc12 [Rizatriptan benzoate] | 84.2 | 84
Cc1ccccc1C(OCCN(C)C)c1ccccc1 (configuration not stated) [Orphenadrine hydrochloride] | 84.4 | 87.5
CC1(C)O[C@@H]2C[C@H]3[C@@H]4C[C@H](F)C5=CC(=O)C=C[C@]5(C)[C@@]4(F)[C@@H](O)C[C@]3(C)[C@]2(C(=O)CO)O1 [Fluocinolone acetonide] | 83.3 | 83.3
NC1CCN(c2nc3c(cc2F)c(=O)c(C(=O)O)cn3-c2ccc(F)cc2F)C1 (configuration not stated) [Tosufloxacin hydrochloride] | 78.5 | 86.9
Cn1c(=O)c2c(ncn2CC2OCCO2)n(C)c1=O [Doxofylline] | 86.6 | 86.7
O=C1c2cccc3c2[C@H](CCC3)CN1[C@@H]1CN2CCC1CC2 [Palonosetron hydrochloride] | 85.5 | 81.6
CC1=C(/C=C/C(C)=C/C=C/C(C)=C/C(=O)O)C(C)(C)CCC1 [Retinoic acid] | 82.1 | 64
C[C@@H](O[C@H]1OCCN(Cc2n[nH]c(=O)[nH]2)[C@H]1c1ccc(F)cc1)c1cc(C(F)(F)F)cc(C(F)(F)F)c1 [Aprepitant] | 87.7 | 75.4
CC(C)(Oc1ccc(CCNC(=O)c2ccc(Cl)cc2)cc1)C(=O)O [Bezafibrate] | 98.6 | 97
CCN(CC)CCCC(C)Nc1ccnc2cc(Cl)ccc12 (stereo not drawn) [Chloroquine diphosphate] | 82.8 | 86.8
CC(=O)O[C@H]1C[C@@H]2CC[C@@H]3[C@H](CC[C@@]4(C)[C@H]3C[C@H]([N+]3(C)CCCCC3)[C@@H]4OC(C)=O)[C@@]2(C)C[C@@H]1N1CCCCC1 [Vecuronium bromide] | 85.2 | 93.1
CC(=O)OCC(=O)[C@@]12N=C(C)O[C@@H]1C[C@H]1[C@@H]3CCC4=CC(=O)C=C[C@]4(C)[C@H]3[C@@H](O)C[C@@]12C [Deflazacort] | 95.7 | 104

SMILES | gametocyte viability (concentration: 1 µM) | gametocyte viability (concentration: 10 µM)
CCCCC(O)c1ccccc1 (configuration not stated) [Fenipentol] | 82 | 82.9
NC[C@@H]1O[C@H](O[C@H]2[C@@H](O)[C@H](O[C@@H]3[C@@H](O)[C@H](N)C[C@H](N)[C@H]3O[C@H]3O[C@H](CN)[C@@H](O)[C@H](O)[C@H]3N)O[C@@H]2CO)[C@H](N)[C@@H](O)[C@@H]1O [Neomycin sulfate] | 81.7 | 84.7
CC1=C(CC(=O)O)c2cc(F)ccc2/C1=C\c1ccc([S+](C)[O-])cc1 (stereo not drawn) [Sulindac] | 88.6 | 82.7
OCCN1CCN(CC/C=C2/c3ccccc3Sc3ccc(Cl)cc32)CC1 [Zuclopenthixol hydrochloride] | 100 | 95.8
O=C(N/N=C/c1ccc([N+](=O)[O-])o1)c1ccc(O)cc1 [Nifuroxazide] | 95.9 | 30.6 (active)
O=C1C(=O)c2ccccc2C(O)=C1C1CCC(c2ccc(Cl)cc2)CC1 (configuration not stated) [Atovaquone] | 91.4 | 99.6
CCCCCCC[N+](CC)(CC)CCCCc1ccc(Cl)cc1 [Clofilium tosylate] | 97.3 | 47.8 (active)
CC(Oc1c(Cl)cccc1Cl)C1=NCCN1 (configuration not stated) [Lofexidine] | 92.5 | 90.5
CC(C)NCC(O)c1ccc(NS(C)(=O)=O)cc1 (configuration not stated) [Sotalol hydrochloride] | 83.1 | 92.1
CN(C)CCOC(c1ccccc1)c1ccccc1.Cn1c(=O)c2[nH]c(Cl)nc2n(C)c1=O [Dimenhydrinate] | 89 | 94
CC(=O)N(O)CCCCCNC(=O)CCC(=O)N(O)CCCCCNC(=O)CCC(=O)N(O)CCCCCN [Deferoxamine mesylate] | 90.6 | 82.7
CN1CCCN=C1/C=C/c1cccc(O)c1 [Oxantel pamoate] | 80.4 | 87.7
CC1c2cccc(O)c2C(O)=C2C(=O)C3(O)C(O)=C(C(N)=O)C(=O)C(N(C)C)C3C(O)C21 (configuration not stated) [Doxycycline hydrochloride] | 94.5 | 92.2
Cc1cccc(C)c1NC(=O)C(C)N (configuration not stated) [Tocainide hydrochloride] | 91.8 | 90.2
Nc1nc(CC(=O)Nc2ccc(CCNC[C@H](O)c3ccccc3)cc2)cs1 [Mirabegron] | 91.9 | 90.8
CN1CCC(=C2c3ccccc3CCc3cccnc32)CC1 [Azatadine maleate] | 79.7 | 80.8
Fc1ccc(C(c2ccc(F)cc2)N2CCN(C/C=C/c3ccccc3)CC2)cc1 [Flunarizine dihydrochloride] | 81.5 | 95.1
CN(C)CCN(Cc1ccc(Cl)cc1)c1ccccn1 [Chloropyramine hydrochloride] | 87.4 | 90.3
